Common to all, as to assay: NCI-60 one-dose screen, 48 h (100 = growth as untreated, 0 = no growth, -100 = all killed)
Common to all, as to conditions: 10 µM unless noted

Experiment [1] has as its system DU-145 prostate.
Experiment [2] deals with K-562 leukemia.
Experiment [3] concerns MALME-3M melanoma.
In experiment [4] the test system is MDA-MB-231 breast.
Experiment [5] deals with RXF 393 renal.
Experiment [6] concerns SF-268 CNS.
The subject of experiment [7] is SF-295 CNS.
In experiment [8] the test system is SF-539 CNS.
The test system of experiment [9] is UACC-257 melanoma.
Experiment [10] relates to M14 melanoma.

The text below walks through data of PubChem BioAssay (NCI).

Structures are written as SMILES. Compounds without any hit were thinned out: in the full panel of roughly 83,000, 20% have a hit.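 Values shown are percent growth following 48 h exposure of cells in 96-well plates to a single concentration of compound; below 10 was considered active.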 Unmarked numbers belong to inactive results. Activity calls are given as the source filed them.

Take `Cc1ccccc1NS(=O)(=O)c1cccc(C(=O)Nc2ccc(Br)cc2)c1`: the growth in experiment [1] was 57.8% [25 µM]; in experiment [2], 23.1% [25 µM]; in [3] it was 18% [25 µM]; in experiment [4], 56% [25 µM]; in [5], 60.7% [25 µM]; in experiment [6] it was 36.5% [25 µM]. Further, the growth in experiment [7] is 19.7% [25 µM]; in [8], 57.3% [25 µM]; in experiment [9] it was 27.4% [25 µM]; in [10], 35.5% [25 µM].
For the compound `Cc1ccc(-n2c3c(c(-c4ccccc4)c2-c2ccccc2)C2=NCCN2C=N3)cc1`, the growth was 95% in experiment [1]; 64.2% in experiment [2]; 97.9% in [3]; 80.5% in experiment [4]; 101% in experiment [5]; 96.2% in experiment [6]. Also, the growth in [7] was 99.2%; in experiment [8] it was 95.4%; in experiment [9] it was 104%; in [10], 95.7%.
For the compound `CC(=O)Nc1ccc(-c2ccc3c(c2)NC(=O)/C3=C\c2ccc[nH]2)cc1`, the growth in [1] was 72%; in experiment [2] it was 96.1%; in [3] it was 109%; in [4] it was 80.7%; in experiment [5], 104%; in experiment [6] it was 92.1%. The growth in experiment [7] was 87.2%; in experiment [8] it was 81.4%; in experiment [9], 119%; in experiment [10] it was 105%.
As to `COc1cccc(-c2cc(C(=O)Nc3ccc(/C=C/c4ccc(OC5CCN(C)CC5)cc4)cc3)ccc2OC)c1`, the growth was -64.9% (active) in experiment [1]; -47.9% (active) in experiment [2]; 51.3% in experiment [3]; -60.5% (active) in experiment [4]; 28.9% in experiment [5]; -30.8% (active) in experiment [6]. For the same compound, the growth is -63% (active) in [7], 8.18% (active) in experiment [8], 83.7% in [9] and -21.8% (active) in experiment [10].
Turning to `COc1ccc(-c2[nH][nH]c(=O)c2-c2nc3ccccc3s2)cc1`, the growth in experiment [1] is 108%; in experiment [2] it was 98.2%; in experiment [3], 110%; in [4], 104%; in experiment [5], 109%; in [6], 101%. Moreover, the growth in [7] is 107%; in experiment [8], 108%; in experiment [9], 106%; in [10] it was 107%.
In the case of `N#Cc1c(NC(=O)NCc2ccccc2)sc2c1CCCC2`, the growth in experiment [1] is 10.1%; in [2], 14%; in experiment [3] it was 47.5%; in experiment [4], 18.8%; in experiment [5], 0.0173% (active); in [6], 46.9%. Further, the growth is 21% in experiment [7], -1.85% (active) in experiment [8], 68% in experiment [9] and 10.6% in [10].
For `O=C1c2ccc3c4c(ccc(c24)C(=O)N1CCCNCc1ccccc1)C(=O)N(CCCNCc1ccccc1)C3=O`, the growth in experiment [1] was -93.6% (active); in [2] it was -47.9% (active); in [3] it was -58.5% (active); in [4], -8.41% (active); in [5], -88.8% (active); in [6] it was -71.4% (active). The growth was -39.7% (active) in [7], -69.6% (active) in [8], -95.2% (active) in experiment [9] and -76% (active) in experiment [10].
Consider `COc1cc(OC)cc(C(=O)C[n+]2cccc3cc[nH]c32)c1`, for which the growth in [1] is 115%; in experiment [2] it was 98%; in experiment [3], 99.1%; in [4], 98.4%; in experiment [5], 83.8%; in [6] it was 97%. In addition, the growth in experiment [7] is 101%; in experiment [8], 101%; in [9], -43.7% (active); in experiment [10], 96.3%.
As for `CCOC(=O)c1ccc2c(c1)ncn2-c1ccc(NC(=O)Nc2cccc(C)c2)cc1`, the growth in [1] is 71.9%; in experiment [2], 18%; in experiment [3], 96.2%; in experiment [4] it was 52.5%; in experiment [5], 84.5%; in experiment [6], 95.4%. Moreover, the growth in experiment [7] is 57.6%; in experiment [8], 49.2%; in experiment [9], 94%; in experiment [10], 64.5%.
As for `CCOC(=O)[C@@H]1CCCN(S(=O)(=O)c2ccc(S(=O)(=O)N(CC)CC)c(F)c2)C1`, the growth was 99% in experiment [1]; 37.4% in experiment [2]; 79.9% in [3]; 92.9% in experiment [4]; 76.4% in experiment [5]; 85.9% in [6]. Besides, the growth in experiment [7] was 49.6%; in experiment [8], 88.8%; in experiment [9], 60.6%; in experiment [10], 76.2%.
Regarding `COc1ccc(C(=O)Nc2cccc(C3CCc4c(cc(OC)c(OC)c4OC)O3)c2)cc1` (stereo not given), the growth was 69.9% in experiment [1]; 16.8% in experiment [2]; 46.2% in [3]; 63.1% in [4]; 81.1% in experiment [5]; 52.7% in experiment [6]. Also, the growth in [7] was 42.2%; in [8] it was 61.3%; in [9] it was 52%; in [10], 34.2%.
In the case of `Cn1ccnc1C(=O)/C=C/c1ccc(CC(=O)Nc2ccc(Cl)cc2)cc1`, the growth in experiment [1] was 6.47% (active); in experiment [2] it was 7.81% (active); in experiment [3], 87.6%; in [4] it was 7.75% (active); in experiment [5], 17.9%; in experiment [6] it was 7.98% (active). Also, the growth in experiment [7] is 1.24% (active); in experiment [8] it was -35.2% (active); in experiment [9], 85.9%; in experiment [10], 67.7%.
For `O=C(Nc1ccccc1)Nc1ccc2cc3ccc(NC(=O)Nc4ccccc4)cc3nc2c1`, the growth in experiment [1] is 39.2%; in [2], 1.08% (active); in experiment [3], -9.29% (active); in experiment [4], -51.4% (active); in experiment [5], 28.5%; in experiment [6] it was -22.4% (active). For the same compound, the growth was 17.8% in [7], -56% (active) in experiment [8], 104% in [9] and 47.2% in [10].
